# PubChem BioAssay (EPA / NIEHS)
# Values joined by “and” are separate entries in the source; they are usually repeats but may differ in a detail not shown here. Equal entries are not always repeated. Records with an inconclusive call do not appear. More than one record can exist for a structure, and the calls need not agree. Active and inactive are the calls of the source. Rule for the calls, unless noted: active = hit-call score of the fitted dose curve at least 0.9, where 1 is the maximum; inactive = score below 0.9.
# Assays:
# [1] = IUF_NPC1b_proliferation_BrdU_72hr: Leibniz Research Institute for Environmental Medicine (IUF) 72-hour Neural Progenitor Cell Bromodeoxyuridine (BrdU) Proliferation Assay (NPC1b) (AID 2284207)
# Summary of the method: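 Human fetal cortex-derived (GW 16-19) neural progenitor spheres, 0.25-0.35 mm, one per well in EGF/FGF proliferation medium, exposed to compound for 72 h at 37C, pH 7.2-7.6. BrdU incorporation over the final 16 h read by luminescence ELISA, relative to DMSO.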
# [2] = IUF_NPC1a_proliferation_area_72hr: Leibniz Research Institute for Environmental Medicine (IUF) 72-hour Neural Progenitor Cell Proliferation Area Assay (NPC1a) (AID 2284208)
# Summary of the method: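 Measured in 3D suspension: each well held one primary hNPC sphere grown with EGF and FGF at pH 7.2-7.6. Compound stayed on for 72 h, then area was imaged; spheres lacking growth factors defined reduced proliferation.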
# [3] = IUF_NPC1_viability_72hr: Viability Assessment at 72 hours in the Leibniz Research Institute for Environmental Medicine (IUF) Neural Progenitor Cell Proliferation Assay (NPC1) (AID 2284209)
# Summary of the method: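 Spheres of primary human neural progenitors were plated singly in proliferation medium and treated for 72 h. Mitochondrial reduction of resazurin was then measured by fluorescence and analysed against DMSO controls.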
# [4] = CCTE_Mundy_HCI_Cortical_Synap_Neur_Matur_NeuriteSpotCountPerNeuriteLength: CCTE's Synaptogenesis and Neurite Maturation Assay in rat cortical cells for Neurite Spot Count per Neurite Length, Mundy Lab (AID 2284210)
# Summary of the method: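 Synaptophysin spots per unit neurite length, measured by automated imaging of MAP2/synaptophysin/Hoechst-stained neurons. Cultures from rat cortex received chemical at DIV 7 with media change through DIV 12; glial growth arrested by AraC at DIV 5; DMSO baseline.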
# [5] = CCTE_Mundy_HCI_Cortical_Synap_Neur_Matur_BPCount: CCTE's Synaptogenesis and Neurite Maturation Assay in rat cortical cells for Branch Point Count, Mundy Lab (AID 2284211)
# Summary of the method: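 HCI read-out of branch points from MAP2/synaptophysin/Hoechst immunofluorescence; rat cortical cultures, AraC DIV 5, dosing DIV 7, fixed DIV 12; fit in positive direction vs DMSO baseline.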
# [6] = CCTE_Mundy_HCI_Cortical_NOG_NeuriteCount: CCTE's Neurite Outgrowth Assay in rat cortical cells for Neurite Count, Mundy Lab (AID 2284212);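 note: cells fixed about two days after chemical exposure began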
# Summary of the method: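 Rat cortical primary cells; compound added 2 h post-plating, 1/10 dilution of working solution. Anti-betaIII-tubulin/AF488 ICC; ArrayScan neurite count vs DMSO.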
# [7] = CCTE_Mundy_HCI_Cortical_Synap_Neur_Matur_NeuriteLength: CCTE's Synaptogenesis and Neurite Maturation Assay in rat cortical cells for Neurite Length, Mundy Lab (AID 2284214)
# Summary of the method: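 Cultures of rat primary cortical cells received chemical at DIV 7 and were fixed at DIV 12, after glial arrest with AraC at DIV 5. Neurite length was measured by automated imaging of MAP2 immunofluorescence.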
# [8] = CCTE_Mundy_HCI_Cortical_Synap_Neur_Matur_NeuriteSpotCountPerNeuron: CCTE's Synaptogenesis and Neurite Maturation Assay in rat cortical cells for Neurite Spot Count per Neuron Count, Mundy Lab (AID 2284215)
# Summary of the method: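 Developing rat cortical neurons, with glia suppressed by AraC, are exposed to chemicals from DIV 7 to DIV 12. Automated fluorescence imaging of MAP2-labelled neurites and synaptophysin puncta yields a count per neuron, normalised against DMSO wells.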
# [9] = CCTE_Mundy_HCI_Cortical_Synap_Neur_Matur_SynapseCount: CCTE's Synaptogenesis and Neurite Maturation Assay in rat cortical cells for Synapse Count, Mundy Lab (AID 2284218)
# Summary of the method: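 Cells were plated, allowed 2 hr to attach, treated with AraC at DIV 5, then exposed to chemicals from DIV 7 until DIV 12. After fixation and MAP2/synaptophysin immunolabelling, synapses per neuron were quantified by automated imaging against DMSO.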
# [10] = CCTE_Mundy_HCI_Cortical_Synap_Neur_Matur_NeuriteCount: CCTE's Synaptogenesis and Neurite Maturation Assay in rat cortical cells for Neurite Count, Mundy Lab (AID 2284222);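 for outcome: exposure from day 7 to day 12 in vitro with readout at day 12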
# Summary of the method: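 Rat cortical neurons, 96-well; AraC DIV 5; chemical + media change DIV 7; end DIV 12. Fix PFA/Hoechst, anti-MAP2 + anti-synaptophysin IF. HCI neurite count vs DMSO baseline.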
# [11] = CCTE_Mundy_HCI_Cortical_Synap_Neur_Matur_CellBodySpotCount: CCTE's Synaptogenesis and Neurite Maturation Assay in rat cortical cells for Cell Body Spot Count, Mundy Lab (AID 2284223)
# Summary of the method: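 Chemicals were applied to AraC-treated rat primary cortical cells at DIV 7 and measured at DIV 12. Fixed cells were labelled for MAP2, synaptophysin and nuclei, and high-content imaging gave cell body synaptophysin spot counts per neuron relative to DMSO.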
# [12] = CCTE_Mundy_HCI_hNP1_Pro_ResponderAvgInten: CCTE's Proliferation Assay in human neuroprogenitor cells, Mundy Lab (AID 2284224; active = hit-call score of the fitted dose curve at least 0.9, where 1 is the maximum;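 note: human neural progenitor cells hNP1 derived from WA09 embryonic stem cells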)
# Summary of the method: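 Proliferation was scored as BrdU labelling intensity in human neural progenitors derived from WA09 embryonic cells, measured 26.25 hours after chemical dosing. Activity was fitted relative to DMSO.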
# [13] = CCTE_Mundy_HCI_hN2_NOG_NeuriteCount: CCTE's Neurite Outgrowth Assay in human hN2 cells for Neurite Count, Mundy Lab (AID 2284219; active = hit-call score of the fitted dose curve at least 0.9, where 1 is the maximum)
# Summary of the method: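 In this morphology assay, hNP1-derived neurons received test chemical 2 h post-plating and were fixed two days later in warm paraformaldehyde/sucrose containing Hoechst 33342. Neurites, labelled by rabbit anti-βIII-tubulin (1:800) and Alexa Fluor-488 (1:500), were counted automatically.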
# [14] = CCTE_Mundy_HCI_hN2_NOG_NeuriteLength: CCTE's Neurite Outgrowth Assay in human hN2 cells for Neurite Length, Mundy Lab (AID 2284220; active = hit-call score of the fitted dose curve at least 0.9, where 1 is the maximum)
# Summary of the method: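 Plate hNP1-derived neurons, then add chemical 2 h later as a 1/10 dilution. Stain with anti-βIII-tubulin then Alexa Fluor-488 secondary, and image automatically to measure neurite length.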
# [15] = CCTE_Mundy_HCI_hN2_NOG_NeuronCount: CCTE's Neurite Outgrowth Assay in human hN2 cells for Neuron Count, Mundy Lab (AID 2284221; active = hit-call score of the fitted dose curve at least 0.9, where 1 is the maximum)
# Summary of the method: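 Read-out is the number of betaIII-tubulin-positive neurons imaged by automated high-content analysis, with DMSO as negative control.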
# [16] = TAMU_PeakParms_SingleDonor1434_Chronotropy: Texas A&M University (TAMU) 1.5-hr Human Induced Pluripotent Stem Cell (iPSC)-derived Cardiomyocytes Calcium (Ca+2) Flux Assay for Cardiotoxicity: Chronotropy (changes in peak frequency) (AID 2284217); settings: actives raise or lower the signal
# Summary of the method: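 Beat rate, as mean Ca2+-flux peak frequency, was read from donor 1434 iPSC cardiomyocytes 90 min after exposure to 0.2–100 uM test chemical (0.5% DMSO). Wells that stopped beating were excluded; EC05 from bidirectional DMSO-referenced fitting.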
smiles,measurement,setting,value
CC[C@H](C)[C@H]1O[C@]2(C=C[C@@H]1C)C[C@@H]1C[C@@H](C/C=C(\C)[C@@H](O[C@H]3C[C@H](OC)[C@@H](O[C@H]4C[C@H](OC)[C@@H](NC)[C@H](C)O4)[C@H](C)O3)[C@@H](C)/C=C/C=C3\CO[C@@H]4[C@H](O)C(C)=C[C@@H](C(=O)O1)[C@]34O)O2,AC50,[1],25 µM (active) and 1.71 µM (active)
same,AC50,[2],5.17 µM (active) and 2.01 µM (active)
same,AC50,[3],6.92 µM (active) and 2.51 µM (active)
same,AC50,[4],587 nM (active) and 1 µM (active)
same,AC50,[5],428 nM (active) and 668 nM (active)
same,AC50,[6],1.47 µM (active) and 1.53 µM (active)
same,AC50,[7],387 nM (active) and 828 nM (active)
same,AC50,[8],441 nM (active) and 565 nM (active)
same,AC50,[9],522 nM (active) and 658 nM (active)
same,AC50,[10],657 nM (active) and 1.79 µM (active)
same,AC50,[11],1.12 µM (active) and 1.1 µM (active)
same,outcome,[12],inactive
CCOP(=S)(OCC)Oc1ccc2c(C)c(Cl)c(=O)oc2c1,outcome,[4],inactive
same,AC50,[5],50 µM (active)
same,AC50,[6],89.6 µM (active)
same,AC50,[7],50 µM (active)
same,outcome,[8],inactive
same,outcome,[9],inactive
same,AC50,[13],22.1 µM (active)
same,AC50,[14],18.6 µM (active)
same,AC50,[15],18.9 µM (active)
same,outcome,[10],inactive
same,outcome,[11],inactive
same,outcome,[12],inactive
CCOP(=S)(OCC)Oc1ccc([N+](=O)[O-])cc1,AC50,[4],20.9 µM (active)
same,AC50,[5],2.98 µM (active)
same,AC50,[6],23.7 µM (active)
same,AC50,[7],15 µM (active)
same,AC50,[8],15 µM (active)
same,outcome,[16],inactive
same,AC50,[9],15 µM (active)
same,outcome,[10],inactive
same,outcome,[11],inactive
COP(=O)(NC(C)=O)SC (stereo unspecified),outcome,[1],inactive
same,outcome,[2],inactive
same,outcome,[3],inactive
same,outcome,[4],inactive
same,outcome,[5],inactive
same,outcome,[6],inactive
same,outcome,[7],inactive
same,outcome,[8],inactive
same,outcome,[9],inactive
same,outcome,[13],inactive
same,outcome,[14],inactive
same,outcome,[10],inactive
same,outcome,[11],inactive
CCCCSP(=O)(SCCCC)SCCCC,AC50,[1],87.2 µM (active)
same,outcome,[2],inactive
same,AC50,[4],14 µM (active)
same,outcome,[4],inactive
same,AC50,[5],50 µM (active) and 14 µM (active)
same,AC50,[6],77.8 µM (active) and 49.9 µM (active)
same,AC50,[7],50 µM (active) and 14.2 µM (active)
same,AC50,[8],66.3 µM (active) and 12.9 µM (active)
same,AC50,[9],73.5 µM (active) and 15.5 µM (active)
same,AC50,[10],16.1 µM (active)
same,outcome,[10],inactive
same,AC50,[11],22.9 µM (active)
same,outcome,[11],inactive
same,AC50,[12],50 µM (active) and 74.1 µM (active)
CCCSP(=O)(OCC)Oc1ccc(Br)cc1Cl (stereo unspecified),outcome,[4],inactive
same,outcome,[5],inactive
same,outcome,[6],inactive
same,outcome,[7],inactive
same,outcome,[8],inactive
same,outcome,[9],inactive
same,outcome,[15],inactive
same,outcome,[10],inactive
same,outcome,[11],inactive
CCOC(=O)CC(SP(=O)(OC)OC)C(=O)OCC (stereo unspecified),outcome,[1],inactive
same,outcome,[2],inactive
same,AC50,[3],1.06 µM (active)
same,outcome,[4],inactive
same,outcome,[5],inactive
same,outcome,[6],inactive
same,outcome,[7],inactive
same,outcome,[8],inactive
same,outcome,[9],inactive
same,outcome,[13],inactive
same,outcome,[14],inactive
same,outcome,[10],inactive
same,outcome,[11],inactive
CC(=NC#N)N(C)Cc1ccc(Cl)nc1,AC50,[1],0.385 µM (active)
same,outcome,[2],inactive
same,outcome,[3],inactive
same,outcome,[4],inactive
same,outcome,[5],inactive
same,outcome,[6],inactive
same,outcome,[7],inactive
same,outcome,[8],inactive
same,outcome,[9],inactive
same,outcome,[10],inactive
same,outcome,[11],inactive
same,outcome,[12],inactive
CCOP(=O)(NC(C)C)Oc1ccc(SC)c(C)c1 (stereo unspecified),AC50,[1],27.9 µM (active)
same,outcome,[2],inactive
same,outcome,[3],inactive
same,outcome,[4],inactive
same,outcome,[5],inactive
same,outcome,[6],inactive
same,outcome,[7],inactive
same,outcome,[8],inactive
same,outcome,[9],inactive
same,outcome,[10],inactive
same,outcome,[11],inactive
same,outcome,[12],inactive
CC1=NNC(=O)N(/N=C/c2cccnc2)C1,outcome,[1],inactive
same,outcome,[2],inactive
same,outcome,[3],inactive
same,outcome,[4],inactive
same,outcome,[5],inactive
same,outcome,[6],inactive
same,outcome,[7],inactive
same,outcome,[8],inactive
same,outcome,[9],inactive
same,outcome,[10],inactive
same,outcome,[11],inactive
C=C(C)[C@H]1Cc2c(ccc3c2O[C@@H]2COc4cc(OC)c(OC)cc4[C@@H]2C3=O)O1,AC50,[1],0.0427 µM (active)
same,outcome,[1],inactive
same,AC50,[2],756 nM (active) and 41.6 nM (active)
same,AC50,[3],0.329 µM (active)
same,outcome,[3],inactive
same,AC50,[6],0.053 µM (active)
same,outcome,[16],inactive
COP(=O)(OC)C(O)C(Cl)(Cl)Cl (stereo unspecified),outcome,[1],inactive
same,outcome,[2],inactive
same,outcome,[3],inactive
same,outcome,[4],inactive
same,AC50,[5],26.8 µM (active)
same,outcome,[6],inactive
same,AC50,[7],36.9 µM (active)
same,AC50,[8],50 µM (active)
same,AC50,[9],50 µM (active)
same,outcome,[10],inactive
same,AC50,[12],50 µM (active)
CCOP(=O)(SC(C)CC)N1CCSC1=O (stereo unspecified),outcome,[4],inactive
same,outcome,[5],inactive
same,outcome,[6],inactive
same,outcome,[7],inactive
same,outcome,[8],inactive
same,outcome,[9],inactive
same,outcome,[13],inactive
same,outcome,[14],inactive
same,outcome,[15],inactive
same,outcome,[10],inactive
same,outcome,[11],inactive
CCOP(=S)(OCC)Oc1cc(C)nc(C(C)C)n1,outcome,[1],inactive
same,outcome,[2],inactive
same,outcome,[3],inactive
same,outcome,[4],inactive
same,AC50,[5],50 µM (active)
same,outcome,[6],inactive
same,AC50,[7],50 µM (active)
same,outcome,[8],inactive
same,outcome,[9],inactive
same,outcome,[10],inactive
same,outcome,[11],inactive
same,outcome,[12],inactive
S=C1NCCN1,outcome,[1],inactive
same,outcome,[2],inactive
same,outcome,[3],inactive
same,outcome,[4],inactive
same,outcome,[5],inactive
same,outcome,[6],inactive
same,outcome,[7],inactive
same,outcome,[8],inactive
same,outcome,[9],inactive
same,outcome,[10],inactive
same,outcome,[11],inactive
same,outcome,[12],inactive
C[N+]1(C)CCCCC1,outcome,[1],inactive
same,outcome,[2],inactive
same,outcome,[3],inactive
same,outcome,[4],inactive
same,outcome,[5],inactive
same,outcome,[6],inactive
same,outcome,[7],inactive
same,outcome,[8],inactive
same,outcome,[9],inactive
same,outcome,[10],inactive
same,outcome,[11],inactive
